Bioassay records: PubChem BioAssay, several laboratories
CYP2C9 inhib = human CYP2C9 inhibition; P11712; CYP2C9 Supersomes, luciferin-H conversion, luminescence; inhibition, % at 5 µM; 96,000 compounds, 20% hits; AID 777;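 active = blocking of liver enzyme CYP2C9 beyond about 50% at 5 µM, limit read from the data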
CYP2C19 activ = increases human CYP2C19 enzyme activity | activation factor at 5 µM | 96,000 tested, under 10 active | recombinant CYP2C19, luciferin-H EGE luminescence; active compounds read high; 0 = fully inhibited enzyme, 1 = untreated enzyme;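 active = activation factor of at least 2 at 5 µM in the primary screen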
Target sequence (P33261 whole entry, looked up): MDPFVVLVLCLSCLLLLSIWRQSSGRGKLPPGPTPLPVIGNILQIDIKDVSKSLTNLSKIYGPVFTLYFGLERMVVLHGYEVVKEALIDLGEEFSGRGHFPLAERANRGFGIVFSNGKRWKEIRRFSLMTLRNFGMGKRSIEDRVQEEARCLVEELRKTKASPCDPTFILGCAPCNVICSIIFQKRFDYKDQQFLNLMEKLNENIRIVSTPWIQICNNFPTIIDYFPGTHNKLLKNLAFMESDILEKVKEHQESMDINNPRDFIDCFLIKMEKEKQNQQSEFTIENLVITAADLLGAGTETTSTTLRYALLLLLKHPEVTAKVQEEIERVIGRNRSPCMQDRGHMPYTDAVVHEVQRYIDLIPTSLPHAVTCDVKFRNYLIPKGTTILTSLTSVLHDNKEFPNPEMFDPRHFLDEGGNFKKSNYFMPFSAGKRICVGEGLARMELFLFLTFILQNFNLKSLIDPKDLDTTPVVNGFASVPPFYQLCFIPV
CYP2C19 inhib = blocks human cytochrome P450 2C19. 96,000 compounds, 21% hits. CYP2C19 Supersomes, luciferin-H EGE luminescence, 30 min. P33261. AID 778. inhibition, % at 5 µM;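 active = CYP2C19 inhibition above a set limit at 5 µM in the primary screen, cut at about 50% in these data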
CYP2C9 act = CYP2C9 (human) activation. activation factor at 5 µM. P11712. 96,000 compounds, 1.4% hits. AID 1024. recombinant CYP2C9, luciferin-H conversion, luminescence; active compounds read high; factor 1 = untreated enzyme, 0 = blocked;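 active = activation factor of 2 or more for CYP2C9 at a 5 µM dose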
Measles CPE = protection of cells from measles virus; 140,000 compounds, 1.5% hits; protection (pct of control), % at 4 µM; Measles virus-infected cells, CPE protection, absorbance; in the data active = protection mostly above about 24%, no sharp cut-off; inactive = mostly below about 26%
A number is an active result; n = inactive; x = not tested or not shown. Most compounds without a hit are left out; they make up all but 22% or so of the library.

SMILES	CYP2C9 inhib	CYP2C19 activ	CYP2C19 inhib	CYP2C9 act	Measles CPE
Cc1cc(C)nc(N2CCC(C(=O)NC3CCCc4ccccc43)CC2)n1 (stereo not drawn)	n	n	n	n	n
Cc1ccc(S(=O)(=O)NNC(=O)c2sc3nc(C)cc(C)c3c2-n2cccc2)cc1	98.9	n	80.6	n	n
O=C(NCCCc1ccccc1)c1cccs1	n	n	n	n	n
Cc1ccc(N(CN2C(=O)c3ccccc3C2=O)C(=O)c2ccc([N+](=O)[O-])cc2[N+](=O)[O-])cc1	x	x	x	x	n
Cc1cc(=O)[nH]c(SCc2nnc(-c3ccccc3)o2)n1	n	n	n	n	n
COc1ccc(CCC(=O)NC(C)C)cc1	x	x	x	x	n
CCN(CC)c1ccc(NC(=O)CSc2nnc3nc(C)cc(C)n23)cc1	n	n	n	n	n
COc1ccc(C2CC(=O)c3c([nH]c(C(=O)OC(C)C)c3C)C2)cc1OC (stereo not drawn)	x	x	x	x	n
Clc1ccc(N2CCCCCC2)nn1	n	n	n	n	n
O=C(CSc1ccc(Cl)cc1)Nc1cc(-c2nc3ncccc3o2)ccc1Cl	x	x	x	x	n
Cn1c(=O)c2[nH]c(-c3ccccc3O)nc2n(C)c1=O	n	n	n	n	n
CCOCCCNc1nc2ccccc2[nH]1	n	n	n	n	45.6
Cn1c(SCc2ccc(C#N)cc2)nnc1-c1cccc(Cl)c1	n	n	74.5	n	x
C=CCn1c(SCC(=O)N2CCN(c3ccc(F)cc3)CC2)nnc1-c1ccco1	n	n	n	n	n
Cc1ccccc1C(=O)NC(C)C(c1cccs1)N1CCOCC1 (stereo not drawn)	n	n	n	n	n
CC12C(=O)N(c3cccc(OC(=O)c4ccco4)c3)C(=O)C1C1c3ccccc3C2c2ccccc21 (stereo not drawn)	n	n	n	n	n
O=C(CSc1nnnn1-c1ccc(F)cc1)NC1CCCCC1	n	n	n	n	n
CCn1ccc(C(=O)Nc2ccc(S(=O)(=O)Nc3ccccc3OC)cc2)n1	82	n	81	n	n
COc1cccc(C(N)CC(=O)O)c1 (stereo not drawn)	n	n	n	n	x
Cn1c2ccccc2c2c(C(=O)O)cn(C3CCCC3)c(=O)c21	n	n	n	n	n
COCc1cc(C)nc(OCC(=O)N/N=C\c2cc(C)n(-c3cccc(C(F)(F)F)c3)c2C)c1C#N	65	n	n	n	n
COc1ccccc1OCC(=O)OCC(=O)Nc1sccc1C(N)=O	x	x	x	x	n
Cc1cccn2c(=O)c(C=O)c(N3CCCCCC3)nc12	n	n	n	n	n
COc1cccc(C2C(C(=O)Nc3ccc(C)cc3C)=C(C)Nc3ncnn32)c1OC (stereo not drawn)	n	n	n	n	n
Cc1ccc(CNC(=O)CCNC(=O)c2ccc(Br)o2)cc1	n	n	n	n	n
SMILES	CYP2C9 inhib	CYP2C19 activ	CYP2C19 inhib	CYP2C9 act	Measles CPE
O=C(Cc1cccs1)Nc1ccc(Cl)cc1	64.0	n	94.4	n	n
O=C(Nc1ccccc1)c1cnc2n(c1=O)CCS2	n	n	n	n	n
O=C(CN(Cc1ccco1)C(=O)c1cc(=O)[nH]c2ccccc12)Nc1ccccc1C(F)(F)F	n	n	n	n	n
CCCc1noc2c1/C(=N\O)CC(CC(C)SCC)C2 (stereo not drawn)	98	n	73	n	n
CC(=O)O/N=C/c1c(N2CCOCC2)n(C)c2ccccc12	n	n	n	n	n
Cn1c(=O)c(=O)n(C)c2cc(S(=O)(=O)Nc3ccc4c(c3)OCCO4)ccc21	53.6	n	n	n	n
Cc1cc(C(=O)NCc2ccccc2Br)no1	n	n	69.5	n	n
Cc1ccc(/C=c2\sc3n(c2=O)CN(c2ccc(Br)cc2)CN=3)o1	62.0	n	n	n	n
Cc1ccc(C(=O)O/N=C/c2c(N3CCOCC3)n(C)c3ccccc23)cc1	84	n	68	n	n
COc1ccc(OC)c(NC(=O)CCN2CCN(Cc3ccccc3)CC2)c1	n	n	n	n	n
CCn1ccnc1C(O)c1cccc(OC)c1 (stereo not drawn)	n	n	51.9	n	n
CC1C(=O)C(C)C(c2ccc3c(c2)OCO3)NC1c1ccc2c(c1)OCO2 (stereo not drawn)	72	n	97	n	n
COc1cc(C(=O)N2CCN(C(=O)CC(C)C)CC2)cc(OC)c1OC	n	n	n	n	n
N#CCCn1c(SCC(=O)NCc2ccco2)nc2ccccc21	n	n	n	n	n
Clc1ccc2nc(SCc3nnc(-c4ccccc4)o3)[nH]c2c1	76	n	86	n	n
COc1ccc2nc(S(=O)Cc3ncc(C)c(OC)c3C)[nH]c2c1 (stereo not drawn)	x	x	x	x	n
CCC(c1nnnn1Cc1ccco1)N1CCN(C(=O)c2ccco2)CC1 (stereo not drawn)	n	n	n	n	n
C/C(CCN1CCCCc2nc(C)c(C)cc21)=N\OC[C@@H](O)[C@H]1O[C@@H]2OC(C)(C)O[C@@H]2[C@H]1O	x	x	x	x	n
CCOc1ccc(C(=O)OCC(=O)NCc2ccco2)cc1OCC	n	n	70	n	n
Cc1c(C(=O)NC(C)c2ccncc2)oc2ccccc12 (stereo not drawn)	83.1	n	82.4	n	n
